Screens: PubChem BioAssay, several laboratories
aSyn UTR inh: MLPCN primary screen, SNCA 5' untranslated region; alpha-synuclein 5'UTR reporter, inhibitor activity; inhibition, % (tested at 7.5 µM); 300,000 tested, 0.82% active; in the data active = inhibition above about 60%;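 note: H4 neuroglioblastoma cells stably carrying SNCA 5'UTR luciferase fusion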
Jurkat NFkB inh: inhibitors of induced NF-kB luciferase reporter, primary screen, TCR NF-kB activation inhibitor project, cell-based, luminescence, uHTS; Jurkat, PMA/ionomycin-induced NF-kB luciferase reporter; inhibition, % at 4 µM; 330,000 tested, 0.53% active; in the data active = inhibition above about 50%
697 NFkB inh: inhibitors of PMA/ionomycin-induced NF-kB reporter, 697 cells, primary screen, B-cell NF-kB inhibitor project, cell-based, luminescence, uHTS; 697 B-cell NF-kB luciferase reporter, 16 h; inhibition, % at 4 µM; 330,000 tested, 0.33% active; AID 435022, 2010; in the data active = inhibition above about 35%
Gli-Sufu block: Gli-Sufu pathway antagonists, primary screen, luciferase luminescence, Sufu-KO-LIGHT cells, uHTS | Sufu-KO-LIGHT fibroblasts, Gli luciferase reporter luminescence | inhibition, % at 5 µM | 340,000 tested, 0.74% active;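 active = inhibition above about 55%, limit read from the data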
CSC inhib: cancer stem cell viability inhibitors, primary screen, luminescence; cancer stem cell-like cells viability; inhibition, % at 7.5 µM; 300,000 tested, 1.1% active; AID 2717, 2010; in the data active = inhibition above about 75%; tested in HMLE shEcad cells
Mdm2-MdmX inh: inhibitors of human Mdm2-MdmX association, primary screen, cell-based, luminescence, split luciferase, SaOS-2, uHTS | Protein Mdm4 (Homo sapiens) + E3 ubiquitin-protein ligase Mdm2 (Homo sapiens), … | SaOS-2 split-luciferase Mdm2/MdmX complementation | inhibition, % at 8 µM | 330,000 tested, 3% active;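 active = inhibition of at least 50% at 8 µM in the primary screen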
Target sequence (O15151 whole entry, looked up): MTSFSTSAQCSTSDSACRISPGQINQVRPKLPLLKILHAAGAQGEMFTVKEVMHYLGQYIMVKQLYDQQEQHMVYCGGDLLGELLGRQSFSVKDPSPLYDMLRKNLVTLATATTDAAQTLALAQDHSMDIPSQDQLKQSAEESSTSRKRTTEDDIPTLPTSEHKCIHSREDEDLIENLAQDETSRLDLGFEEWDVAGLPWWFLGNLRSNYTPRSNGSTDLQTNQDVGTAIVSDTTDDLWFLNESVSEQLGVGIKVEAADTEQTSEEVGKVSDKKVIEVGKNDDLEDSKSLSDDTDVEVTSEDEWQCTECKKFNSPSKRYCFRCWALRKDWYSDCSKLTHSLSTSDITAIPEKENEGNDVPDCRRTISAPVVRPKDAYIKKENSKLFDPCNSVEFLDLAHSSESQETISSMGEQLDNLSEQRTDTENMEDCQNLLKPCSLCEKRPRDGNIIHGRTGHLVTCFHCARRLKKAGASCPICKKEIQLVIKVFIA
Target sequence (Q00987 whole entry, looked up): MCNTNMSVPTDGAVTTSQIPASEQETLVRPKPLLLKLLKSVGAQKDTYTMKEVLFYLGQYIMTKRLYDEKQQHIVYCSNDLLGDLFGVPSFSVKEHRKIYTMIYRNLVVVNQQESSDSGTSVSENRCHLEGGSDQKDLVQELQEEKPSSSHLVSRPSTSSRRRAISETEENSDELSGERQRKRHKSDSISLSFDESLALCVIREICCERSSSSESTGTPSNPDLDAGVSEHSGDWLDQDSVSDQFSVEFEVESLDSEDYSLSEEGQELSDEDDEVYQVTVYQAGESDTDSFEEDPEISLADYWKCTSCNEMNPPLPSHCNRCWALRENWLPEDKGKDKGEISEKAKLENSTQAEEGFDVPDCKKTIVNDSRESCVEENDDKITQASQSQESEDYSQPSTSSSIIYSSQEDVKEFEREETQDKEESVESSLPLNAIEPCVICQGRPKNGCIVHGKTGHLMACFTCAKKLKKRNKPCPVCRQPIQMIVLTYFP
Gli antag conf: Gli-SUFU pathway antagonists, confirmation, single concentration, luciferase luminescence, Sufu-KO-LIGHT cells; shares compounds with Gli-Sufu block; Gli luciferase reporter; inhibition, % at 5 µM; 2,500 tested, 40% active; AID 602428, 2012;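 active = mean inhibition at 5 µM reaching about 45%, limit read from the data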
SufuKO cytotox: cytotoxicity in Sufu-KO-LIGHT cells, confirmation, cytotoxicity control for Gli-SUFU antagonist project, cell-based, ATP luminescence, single concentration | shares compounds with Gli-Sufu block | cytotoxicity, % at 5 µM | 2,500 tested, 32% active | AID 651994, 2013;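 active = mean cytotoxicity at 5 µM above about 25%, limit read from the data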;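 note: cells exposed to compound overnight for roughly 16 to 18 hours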
Wnt3a counter: Wnt3a reporter signal inhibition, confirmation, counter-screen for Gli-SUFU antagonist project, Wnt-LIGHT cells, luminescence, single concentration. Wnt3a-driven luciferase reporter. 2,500 tested, 20% active. shares compounds with Gli-Sufu block. AID 651995, 2013. inhibition, % at 6.25 µM;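 active = mean inhibition above about 25%, limit read from the data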
A number is an active result; . = inactive; / = not tested or not shown. Hits are enriched below; roughly 4.5% of the tested compounds scored in any of these assays.

SMILES	aSyn UTR inh	Jurkat NFkB inh	697 NFkB inh	Gli-Sufu block	CSC inhib	Mdm2-MdmX inh	Gli antag conf	SufuKO cytotox	Wnt3a counter
COc1ccc2nc(C)cc(SCC(=O)NNC(=O)COc3ccccc3)c2c1	.	.	.	.	.	.	/	/	/
C=CCSc1nccc(-c2nn(-c3ccc(C)cc3)ccc2=O)n1	.	.	.	.	.	.	/	/	/
Cc1cc(Br)c(S(=O)(=O)NCc2ccncc2)cc1C	.	.	.	.	.	.	52	.	26
C/C(=N\NC(=O)c1nnn(-c2nonc2N)c1C(C)C)c1ccc2ccccc2c1	.	.	.	59.7	.	.	.	27.5	.
COc1ccc(S(=O)(=O)NCc2cccnc2)cc1	.	.	.	.	.	.	/	/	/
CCOC(=O)N1CCN(C(=O)C2CCN(S(=O)(=O)N3CCCC3)CC2)CC1	.	.	.	56	.	.	.	.	.
CCCCOc1ccc(N2C(N)=NC(N)=NC23CCCCC3)cc1	.	.	.	59	.	.	48	.	.
Cc1cnn2c(C3CC3)ccnc12	.	.	.	57.7	.	.	.	.	.
COCCN(C(=O)c1cc2c(s1)CCC2)c1c(N)n(CC(C)C)c(=O)[nH]c1=O	/	.	.	.	/	.	/	/	/
Cc1ccc(NS(=O)(=O)c2ccc(-c3ccc(=O)[nH]n3)o2)cc1Cl	.	.	.	.	.	.	.	.	.
Cc1cccc(N/C=C/c2onc(C)c2[N+](=O)[O-])c1	.	.	.	.	.	.	.	.	.
CCOC(=O)CC1(NC(=O)C2CCC(=O)N(CCc3ccccc3)C2)CCCCC1 (centres undefined)	.	.	.	.	.	.	/	/	/
CN(C)c1ccccc1C(=O)N1CCCC(C(=O)c2ccc3ccccc3c2)C1 (centres undefined)	.	.	.	61	.	.	.	.	.
CCNC(=S)N(CCc1cccc(C)c1)Cc1cc2cc(OC)c(OC)cc2[nH]c1=O	.	.	.	.	.	.	.	.	.
COc1ccc(-n2nnnc2SCC(=O)Nc2nnc(C)s2)cc1	.	.	.	58.5	.	.	.	.	.
O=C(Nc1ccc2oc(-c3ccccc3F)nc2c1)c1ccc2c(c1)OCCO2	.	.	.	.	.	.	.	.	.
O=C(C=Cc1ccccc1)c1c[nH]c2ccccc2c1=O	/	/	/	.	/	/	/	/	/
CC[n+]1c(/C=C/N(C)c2ccccc2)oc2ccc(F)cc21	.	.	.	82	.	.	84	26	70
O=c1c2c([nH]c3ccccc13)CCC2	.	.	.	60.0	.	.	.	.	.
CCOC(=O)c1c(C)[nH]c(C(=O)CSc2nnc(-c3ccncc3)n2CC)c1C	.	.	.	.	.	.	/	/	/
COc1ccccc1OC(C)C(=O)Nc1ccccc1C(=O)NCc1cccnc1 (centres undefined)	.	.	.	56	/	.	.	.	.
CC(C)NC(=O)c1ccccc1NC(=O)C1CCCO1 (centres undefined)	.	.	.	58.5	/	.	.	.	.
Cn1nccc1C(=O)N1CCCC(C(=O)c2cccc3ccccc23)C1 (centres undefined)	.	.	.	72	.	.	.	.	.
COc1ccc(-n2nnc3c(SCC(=O)NCc4ccco4)ncnc32)cc1	.	.	.	97.8	.	.	.	.	.
COc1cc(C(=O)OCc2cc(=O)c(O)co2)ccc1OC(F)F	.	.	.	.	.	.	/	/	/
SMILES	aSyn UTR inh	Jurkat NFkB inh	697 NFkB inh	Gli-Sufu block	CSC inhib	Mdm2-MdmX inh	Gli antag conf	SufuKO cytotox	Wnt3a counter
COc1ccc(NC(=O)CCCN2C(=O)C3CC=CCC3C2=O)cc1 (centres undefined)	.	.	.	.	.	.	/	/	/
COc1ccc(NC(=O)CSCC(=O)N2c3ccccc3CCc3ccccc32)cc1	.	.	.	66	.	.	.	.	.
COc1ccc(-n2nc(C(=O)NCCCN3CCCC3=O)c3c4ccccc4n(C)c3c2=O)cc1Cl	.	.	.	.	.	.	/	/	/
Cc1ccc(N(CC(=O)NCc2ccc(F)cc2)S(=O)(=O)c2c(C)n[nH]c2C)cc1	.	.	.	73.2	.	.	.	.	.
COc1ccccc1N1CCN(/N=C/c2ccc(O)c(O)c2)CC1	.	.	.	.	.	.	.	.	.
CC1=C(C(=O)OC(C)C)C(c2ccccc2)NC(=O)N1C (centres undefined)	.	.	.	57.2	.	.	.	.	.
Cc1ccc(S(=O)(=O)N2CCCCC2C(=O)NCc2ccco2)cc1 (centres undefined)	.	.	.	.	.	.	.	.	.
Cc1n(Cc2ccccc2)c2ccccc2[n+]1Cc1ccccc1	.	.	.	.	.	.	62	33	.
CCC(CO)Oc1cc(NCc2ccc(O)cc2)c2ncn(C(C)C)c2c1 (centres undefined)	/	.	.	.	/	.	/	/	/
Cc1cc(C(=O)NCc2cc(F)cc3c2OCOC3)nn1C	.	.	.	.	.	.	/	/	/
Cc1ccccc1NC(=O)Cc1c[nH]c2ccccc12	.	.	.	55	.	.	.	.	.
CNC(=S)/N=C/NOCc1ccc(Cl)cc1Cl	.	.	.	.	.	.	.	.	.
CN(Cc1nc2ccccc2c(=O)[nH]1)Cc1nc2ccsc2c(=O)[nH]1	.	.	.	62.5	/	.	.	.	39.1
Cc1nnsc1C(=O)Nc1ccc(S(=O)(=O)N2CCC(C)CC2)cc1	.	.	.	.	.	.	.	.	.
O=C(Oc1cccc2cccnc12)c1cccc([N+](=O)[O-])c1	.	.	.	.	.	.	/	/	/
COc1ccc(S(=O)(=O)N2CCN(C(=O)CCc3c[nH]c4ccccc34)CC2)cc1	/	.	.	.	/	.	/	/	/
O=C(O)c1cccc(N2C(=O)c3cccc(Oc4ccc(Cl)cc4)c3C2=O)c1	.	.	.	.	.	.	/	/	/
Cc1ccc(Sc2ncccc2C(=O)N(C)Cc2cccs2)c(C)c1	.	.	.	.	.	.	/	/	/
CCOc1ccc(CN(C)C(=O)CNC(=O)c2ccc(Br)o2)cc1OC	.	.	.	.	.	.	/	/	/
